# Data taken from PubChem BioAssay AID651644 (National Center for Advancing Translational Sciences (NCATS), 2012).
# The campaign covered roughly 360,000 compounds. About 750 (0.21%) were called active. Entries that show only a call come without a potency. Not shown: some 2% with an inconclusive outcome. The sample as a whole holds a higher share of actives than the screen did. Values without a mark were called inactive. Calls follow the shape of the dose curve; as a rule, active = well fitted falling curve with a large enough effect; inconclusive = small, poorly fitted or top-dose-only effect; inactive = no such curve, though single readings can be large or run the other way.
# Assay: qHTS Assay for Inhibitors of the HIV-1 protein Vpr; also: nearly all actives have a fitted effect of over 50% in size
# Conditions: S. pombe RE007 Vpr strain, BacTiter-Glo ATP luminescence, 24 h; series mostly up to 92.2 µM
# Text: Human immunodeficiency virus type 1 (HIV-1), the causative agent of AIDS, contains a protein called viral protein R (Vpr) that plays an important role in the viral life cycle and the pathogenesis of HIV-1.
# These Vpr specific activities include cytoplasmic-nuclear shuttling, induction of cell cycle G2 arrest and cell killing. The cytoplasmic-nuclear shuttling is believed to participate in nuclear transport of the proviral integration complex (PIC). The cell cycle G2 arrest induced by Vpr is thought to suppress human immune functions by preventing T cell clonal expansion and to provide an optimized cellular environment for maximal levels of viral replication. In addition, Vpr induces apoptosis, which may contribute to the depletion of CD4 T cells in HIV-infected patients. Since the Vpr-specific activities have been linked to such clinical manifestation of AIDS as activation of viral replication, suppression of host immune responses and depletion of CD4+ T-lymphocytes, identification of new molecular probes that can inhibit the Vpr activities could potentially provide a new approach to reduce Vpr-mediated detrimental effects in HIV-infected patients, and thus prolong patient's lives. Currently, there are no anti-Vpr drugs.
# A fission yeast (Schizosaccharomyces pombe) model system for the Vpr studies has been developed which measures HIV-1 Vpr-induced cell death. This assay will be used for to screen the NIH Molecular Libraries Small Molecule Repository (MLSMR) identify small molecule HIV-1 Vpr inhibitors.
# NIH Chemical Genomics Center [NCGC]
# NIH Molecular Libraries Probe Centers Network [MLPCN]
# Assay Submitter (PI): Richard Zhao, University of Maryland
# The fission yeast RE007 strain was used, which carries a single integrated copy of HIV-1 vpr gene in the yeast chromosome. The starting culture was frozen stock 100ul of yeast RE007 in 150ml of *PMG+AL medium, Incubation in 30 degree plus 99% humidity for 18 hours. Next day dispensed 2.5ul of PMG+AL medium in each well to 1536 well white solid plate, then 23nL compound were delivered to each well using a pin tool. Check OD for overnight culture and add cell density at 0.01 for each well, incubation in 30 degree plus 99% humidity for 24 hours. After add 5 ul of *BacTiter/Glo detect reagent to each well at room temperature for 5 minutes then to red out results with Viewlux CCD camera.
# Potency is read from the fitted curve at half-maximal effect.
Structure (SMILES),Potency,"activity change, negative = less growth"
COc1cccc(NCCC(=O)c2cccc([N+](=O)[O-])c2)c1,inactive,–
NC(=O)COC(=O)c1sc2cc(F)ccc2c1Cl,25.1 µM (active),–
COc1ccc(-c2csc3nc(-c4ccccc4F)oc(=O)c23)cc1OC,inactive,–
COc1ccc(N2C(=O)C(CC(=O)Nc3ccccc3)N(Cc3ccc(OC)c(OC)c3)C2=O)cc1 (centres undefined),inactive,–
O=C(O)COc1ccc(/C=N/O)cc1Br,inactive,–
COc1ccc(C2(C)NC(=O)N(CC(=O)c3ccc4c(c3)OCO4)C2=O)cc1 (centres undefined),inactive,–
CCOC(=O)C1=C(CC)Nc2ccccc2N=C1N,inactive,–
CCSc1ccccc1C(=O)Nc1ccc2c(c1)OCO2,28.2 µM (active),–
CCOC(=O)C(Cc1ccc(N)cc1)N1C(=O)c2ccccc2C1=O (centres undefined),inactive,–
Cc1ccc(NC(=O)[C@H](Cc2ccccc2)NC(=O)C2CCNCC2)cc1,inactive,–
O=C(CC1C(=O)NCCN1Cc1ccc(-c2ccccc2)cc1)NCc1ccncc1 (centres undefined),inactive,–
Cn1c(=O)cc(OCCCC(=O)N2CCN(c3ccccn3)CC2)c2ccccc21,inactive,–
O=S(=O)(c1ccc2c(c1)OCCO2)N1CCc2ccccc21,inactive,–
Cc1c(C(=O)NCCN(C)C)oc2ccc(S(=O)(=O)N3CCCC3)cc12,inactive,–
CCCn1cc(SCC(N)=O)c2ccccc21,inactive,–
CN(O)C(=S)c1ccccc1,12.6 µM (active),–
O=C(C(=O)N1CCN(c2ccccc2)CC1)c1ccc2c(c1)OCO2,inactive,–
CCC(Oc1ccccc1C)C(=O)Nc1ccc(S(=O)(=O)Nc2cc(C)on2)cc1 (centres undefined),inactive,–
CC1c2nc3ccccc3n2C(CC(=O)NCCCN2CCOCC2)C(=O)N1Cc1ccccc1 (centres undefined),inactive,–
O=C(O)c1ccc(NN=CC2=C(N3CCOCC3)/C(=C/c3ccccc3)CC2)cc1,35.5 µM (active),–
CC(=O)Nc1ccc(/C=N/Nc2ccc(C(=O)c3c(C)cc4ccccn34)cc2[N+](=O)[O-])cc1,inactive,–
CC(C)OC(=O)c1ccc(NCc2cc(O)ccc2O)cc1Cl,28.2 µM (active),–
CCOc1ccc(CCNC(=O)COC(=O)c2ccc(F)c(S(=O)(=O)N3CCOCC3)c2)cc1OCC,inactive,–
CN(C)CCOC(=O)C(c1ccccc1)C1(O)CCCC1 (centres undefined),inactive,–
CCSC1(SCC)N=C(N)C2(C#N)C(c3ccccc3)NC(C)=CC12C#N (centres undefined),4.47 µM (active),–

Structure (SMILES),Potency,"activity change, negative = less growth"
CC(Oc1ccc(F)cc1)C(=O)Nc1cc(S(=O)(=O)N2CCOCC2)ccc1N1CCN(C)CC1 (centres undefined),inactive,–
Cc1ccc(C)c(OCCC(=O)OCC(=O)N2CCN(c3ccccc3)CC2)c1,inactive,–
CN(C)CC1Oc2ccccc2OC1(O)c1ccccc1 (centres undefined),10 µM (active),–
Cc1ccc(S(=O)Cc2ccc(C(=O)N3CCN(C4CCCCC4)CC3)o2)cc1 (centres undefined),inactive,–
O=C(CN1CCN(c2ncccn2)CC1)Nc1ccccc1C(F)(F)F,inactive,–
O=C(CN1CCc2cc3c(cc2C1)OCCCO3)Nc1ccccc1,inactive,–
CCC(c1nnc(SCC(=O)NNC(=O)c2ccccc2)n1Cc1ccccc1)N(C)C (centres undefined),inactive,–
O=C(Nc1cccc2ccccc12)c1[nH]c(-c2ccccc2)c2c1C(=O)N(C1CC1)C2=O,inactive,–
O=C(Cn1nnc2ccccc2c1=O)Nc1cc(C(F)(F)F)ccc1N1CCOCC1,inactive,–
CCN(CC)S(=O)(=O)c1ccc(Cl)c(C(=O)NCCN2CCOCC2)c1,inactive,–
CC(=O)c1ccc(N2Cc3ccccc3C2)cc1,inactive,–
Cc1ccc(S(=O)(=O)N(CC(=O)Nc2cccnc2)c2ccc(Br)cc2)cc1,inactive,–
Cc1cc(NC(=O)CSc2nccn2-c2ccc([N+](=O)[O-])cc2)no1,inactive,–
CC(=O)NC(CC(=O)Nc1cccc(S(=O)(=O)N2CCCC2)c1)c1ccccc1 (centres undefined),inactive,–
O=C(CNCc1cccs1)Nc1cc(S(=O)(=O)N2CCCC2)ccc1Cl,inactive,–
Cc1ccc(Cl)c(NC(=O)CN(C)CC(=O)Nc2ccc(F)c(F)c2F)c1Cl,inactive,–
O=[N+]([O-])c1ccc(C=Nc2ccc(Cl)cc2Cl)s1,3.16 µM (active),–
COc1ccc(N=C2C=CC(=O)O2)cc1,8.91 µM (active),–
CN(C)S(=O)(=O)c1ccc2oc(SCC(=O)Nc3ccccc3F)nc2c1,inactive,–
Cc1ccc(CN(Cc2cccnc2)C(=S)Nc2cc(Cl)ccc2C)cc1,inactive,–
O=P(c1ccc2c(c1)OCCO2)(N1CCOCC1)N1CCOCC1,inactive,–
Cc1cc(C)cc(NC(=O)c2cccc(NC(=O)C3C4CC5OC(=O)C3C5C4)c2)c1 (centres undefined),inactive,–
COc1cc(/C=N\NC(=O)c2nonc2N)c(OC)cc1Br,inactive,–
Cc1cc(NC(=O)Cn2nc(C(F)(F)F)c3c2CCCC3)no1,inactive,–
O=C(COc1coc(CN2CCN(c3ccccc3F)CC2)cc1=O)N1CCc2ccccc21,inactive,–

Structure (SMILES),Potency,"activity change, negative = less growth"
O=C(Nc1cccc2ccccc12)NC1CC1,inactive,–
COc1ccc(-c2ccc3c(c2)[C@@H]2C[C@H](N(C)S(=O)(=O)c4ccccc4)[C@H]([C@H](C)O)C(=O)N2CC3)cc1,inactive,–
CCOC(=O)c1ccc(N2C(=O)CC(N3CCC(C(=O)OCC)CC3)C2=O)cc1 (centres undefined),12.6 µM (active),–
Nc1nonc1-n1nnc(C(=O)N/N=C/c2ccc(Cl)cc2)c1-c1ccc2c(c1)OCO2,inactive,–
Cn1cnnc1SCC(=O)NNC(=O)COc1ccc(Br)cc1,inactive,–
Cc1cccc(C(=O)Nc2ccccc2-c2nnn(CC(=O)Nc3ccc4c(c3)OCCO4)n2)c1,inactive,–
COC(=O)[C@@H]1C[C@@]2(O)[C@H](O)[C@H](O)[C@H](O)C[C@H]2N1Cc1ccc(C)s1,inactive,–
CC(C)Nc1ncnc2c1ncn2[C@H]1CN(Cc2ccncc2)C[C@@H](CO)O1,–,1.71% [at 18.4 µM]
COc1ccc(C(=O)Nc2ccccc2C(=O)N/N=C/c2ccc(O)c(OC)c2)cc1,7.94 µM (active),–
Cc1noc(C)c1S(=O)(=O)N(C)C[C@H]1Oc2ccc(NC(=O)C3CC3)cc2C(=O)N([C@H](C)CO)C[C@@H]1C,inactive,–
CCc1noc(C)c1C(=O)OCC(=O)c1ccc(NC(=O)CC(C)C)cc1,inactive,–
CC(C)CN(C(=O)CN1CCN(S(=O)(=O)c2ccccc2)CC1)c1c(N)n(CC(C)C)c(=O)[nH]c1=O,inactive,–
O=c1[nH][nH]c2c1[C@H](c1ccc(Cl)cc1)O[C@H](CCc1ccccc1)C2,inactive,–
Cc1cccc(C(=O)NCc2nnc(SC(C)C(=O)Nc3nnc(C)s3)n2C)c1 (centres undefined),inactive,–
CCc1ccc2oc(-c3ccc(N)cc3)nc2c1,11.2 µM (active),–
CC(NC(=O)Nc1cccc([N+](=O)[O-])c1)c1ccc2c(c1)OCO2 (centres undefined),inactive,–
CCOc1ccc(NC(=O)c2ccc(NC(=O)C3CCCO3)cc2)cc1 (centres undefined),inactive,–
CC1(C)C(c2cccs2)=[N+]([O-])C2(CCCCC2=O)N1O (centres undefined),inactive,–
CC(=O)c1cccc(-n2nnnc2SCC(=O)NNC(=O)C2CCCCC2)c1,inactive,–
CC1(C(=O)NS(=O)(=O)c2ccc3ccccc3c2)CCN1C(=O)C1(c2ccc(Cl)cc2)CCC1 (centres undefined),inactive,–
CN(C)c1cccc(NC(=O)c2ccc(-c3ccc(F)c(F)c3)c3ccoc23)c1,–,5.61% [at 18.4 µM]
O=C(NCc1nnnn1-c1ccc(Cl)cc1)c1ccc([N+](=O)[O-])o1,inactive,–
O=C(/C=C/c1ccc(Cl)cc1)Nc1ccc(Br)cn1,inactive,–
COC(=O)/C=C\C(=O)Nc1cccc([N+](=O)[O-])c1,7.94 µM (active),–
CCOc1ccc(C(C(=O)NCCOC)N(CCOC)C(=O)CCC(=O)Nc2ccccn2)cc1 (centres undefined),inactive,–

Structure (SMILES),Potency,"activity change, negative = less growth"
CSc1c(SCc2ccccc2)cnn(Cc2ccccc2)c1=O,inactive,–
CC(C)(C)S(=O)N1Cc2cc(C(=O)NCCCN3CCOCC3)nc(-c3cccc(-c4cc5ccccc5o4)c3)c2[C@H]1CCO (some centres undefined),inactive,–
FC(F)(F)C1CCCN(c2nsc3ccccc23)C1 (centres undefined),8.91 µM (active),–
O=C(COc1ccccc1Cl)Nc1ccccc1C(=O)NC1CC1,inactive,–
CCOC(=O)N1CCN(S(=O)(=O)c2cc(Br)cc3c2N(C(=O)C2CC2)CC3)CC1,inactive,–
Cc1ccc2nc(SC(C)C(=O)NCc3ccco3)[nH]c2c1 (centres undefined),inactive,–
CCN(C(=O)COC(=O)/C=C/c1nc2ccccc2s1)C1CCS(=O)(=O)C1 (centres undefined),inactive,–
CCc1cccc(C)c1NS(=O)(=O)c1cc(Br)cnc1N,inactive,–
CCOC(=O)C1=C(c2ccc(OC)cc2)C(=O)c2ccccc2C1=O,20 µM (active),–
O=C1NC(=O)N(c2ccccc2)C(=O)/C1=C/c1ccc([N+](=O)[O-])s1,28.2 µM (active),–
O=C(NC1=CC(=O)c2ccccc2C1=O)c1ccccc1,12.6 µM (active),–
Clc1ccc(-c2nc3ccccn3c2CN2CCSCC2)cc1,inactive,–
Cc1ccc(S(=O)(=O)NCCCn2ccnc2)cc1C(=O)NC(C)C,inactive,–
COc1ccc(Br)cc1CNCCc1cccc(Cl)c1,inactive,–
O=C(COC(=O)CCCNC(=O)c1ccc(Cl)cc1)Nc1cc(Cl)ccc1Cl,inactive,–
COc1cccc(CN2CCNC(=O)C2CC(=O)N(C)CCc2ccccn2)c1 (centres undefined),inactive,–
CCOc1ccc(NCCC(=O)c2ccc3c(c2)OCO3)cc1,31.6 µM (active),–
O=C(CN(CC1CCCO1)C(=O)CNS(=O)(=O)c1ccccc1)NCc1ccccc1 (centres undefined),inactive,–
COc1ccc(C(=O)NC2CC2)cc1OC1CCN(Cc2ccc(SC)cc2)CC1,inactive,–
CCOC(=O)c1sc(C)c2c1NC(C)(c1cccc3ccccc13)NC2=O (centres undefined),inactive,–
CC1CCCN(CCCNC(=O)CN2C(=O)COc3ccc(S(=O)(=O)N4CCOCC4)cc32)C1 (centres undefined),inactive,–
O=C(c1ccc(Cl)c(S(=O)(=O)N2CCCCCC2)c1)N1CCN(c2ccc(O)cc2)CC1,inactive,–
C[C@H](NC(=O)c1ccccc1Cl)C(=O)OCC(=O)N1CCN(c2ccccc2)CC1,inactive,–
O=[N+]([O-])c1ncc(Br)cc1Nc1ccccc1,inactive,–
